HIF-2a block: HIF-2a reporter inhibitors, primary screen, luminescence, 786-0 RCC cells; 360,000 tested, 0.72% active; 786-0 RCC cells HIF-2a reporter, luciferase luminescence, overnight; inhibition, % at 18.8 µM; AID 624352, 2012;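 active = inhibition of the luminescence signal of 40% or more relative to plate controls, in a single-dose primary screen at 18.75 µM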
ABHD5-PLIN5 inh: ABHD5-PLIN5 interaction inhibitors, primary screen, cell lysate, split luciferase complementation, luminescence; Perilipin-5 (Homo sapiens) + 1-acylglycerol-3-phosphate O-acyltransferase ABHD5 (Homo …; Split G. princeps luciferase complementation, 4 h; inhibition, % at 4 µM; 360,000 tested, 0.78% active; AID 602281, 2012;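 active = inhibition above the mean inhibition across every tested compound plus 3 SD, cut at about 22% in these data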;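 note: 0% = DMSO only wells and the 100% control is not disclosed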
Target sequence (Q00G26 whole entry, looked up): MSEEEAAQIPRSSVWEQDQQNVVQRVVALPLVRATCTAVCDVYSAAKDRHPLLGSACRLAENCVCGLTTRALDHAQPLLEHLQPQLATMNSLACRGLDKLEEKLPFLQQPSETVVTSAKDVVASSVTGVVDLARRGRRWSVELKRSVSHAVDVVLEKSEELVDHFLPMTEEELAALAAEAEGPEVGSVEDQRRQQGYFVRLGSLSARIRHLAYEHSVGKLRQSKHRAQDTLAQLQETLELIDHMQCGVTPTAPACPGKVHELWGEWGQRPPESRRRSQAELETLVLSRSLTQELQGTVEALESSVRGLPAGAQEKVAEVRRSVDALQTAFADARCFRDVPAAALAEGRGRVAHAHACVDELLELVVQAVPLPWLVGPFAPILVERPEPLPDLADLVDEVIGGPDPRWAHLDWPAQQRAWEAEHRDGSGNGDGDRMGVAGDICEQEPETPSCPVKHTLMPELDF
Target sequence (Q8WTS1 whole entry, looked up): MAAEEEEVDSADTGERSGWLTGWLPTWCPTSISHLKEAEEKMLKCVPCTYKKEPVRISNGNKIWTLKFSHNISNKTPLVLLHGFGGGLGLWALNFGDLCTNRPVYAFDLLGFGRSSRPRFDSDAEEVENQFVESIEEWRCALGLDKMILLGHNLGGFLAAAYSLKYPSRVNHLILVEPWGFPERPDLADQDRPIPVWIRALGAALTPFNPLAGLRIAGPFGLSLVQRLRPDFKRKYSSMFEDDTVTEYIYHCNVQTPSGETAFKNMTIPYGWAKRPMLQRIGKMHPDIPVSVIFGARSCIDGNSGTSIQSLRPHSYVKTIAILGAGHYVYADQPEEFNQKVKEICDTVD
KKLEB tox: cytotoxicity in KKLEB CF airway cells, primary screen, cytotoxicity control for CF NF-kB inhibitor project, cell-based, uHTS, fluorescence assay plates | KKLEB CF airway cells viability, ATPlite luminescence, overnight; hits give low values; cells stimulated with P. aeruginosa culture filtrate | activity change (cytotoxicity), % at 5 µM | 360,000 tested, 0.36% active | AID 602141, 2011;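 active = corrected activity change at or below -50% at 5 µM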
TRPM1 prom inh: inhibitors of MITF-dependent TRPM1 promoter reporter, primary screen, cell-based, SK-MEL-5, single point, luciferase. SK-MEL-5 TRPM1 promoter luciferase, 24 h. 330,000 tested, 0.83% active. inhibition, % at 12.5 µM. AID 488899, 2010;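 active = mean inhibition across replicates of 60% or more, whatever share of single replicates reaches that level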
Peg3 promoter: Peg3 promoter-driven luciferase inhibitors, primary screen, cell-based, HeLa, luciferase luminescence; 360,000 tested, 1.7% active; inhibition, % at 20 µM; HeLa PEG-Prom luciferase reporter, overnight; AID 588405, 2011;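 active = inhibition of at least 50% at 20 µM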
CF NFkB inh: inhibitors of PAF-induced NF-kB signaling, primary screen, cell-based, GFP fluorescence, uHTS; AID 588850, 2011; KKLEB NF-kB-GFP reporter, GFP fluorescence overnight; 360,000 tested, 0.86% active; inhibition, % at 5 µM;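 active = at least 50% inhibition at 5 µM, scaled per plate between neutral and stimulator controls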;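 note: PAF is a Pseudomonas aeruginosa culture filtrate used as stimulus; plate controls were PAF-stimulated DMSO wells for no effect and unstimulated DMSO wells for full effect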
ABHD5 PLIN5 conf: ABHD5-PLIN5 interaction inhibitors, confirmation, biochemical, luminescence. shares compounds with ABHD5-PLIN5 inh. inhibition, % at 4 µM. 2,200 tested, 67% active; in the data active = inhibition above about 23%;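 note: 0% = DMSO vehicle wells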
HNF4 counter: HNF4 dimerization inhibitors, counter-screen for ABHD5-PLIN5 interaction inhibitor project, biochemical, split-luciferase complementation, luminescence. AID 651674, 2012. 2,200 tested, 77% active. inhibition, % at 4 µM. shares compounds with ABHD5-PLIN5 inh;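 active = mean inhibition across replicate wells exceeding the computed hit threshold, cut at about 13% in these data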;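 note: light from luciferase halves that rejoin when HNF4 fusion proteins dimerize; 0% = DMSO only wells and the 100% control is not given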
Numbers without * were called inactive; / = not tested or not shown; ! = not confirmed by another sample. An excerpt weighted towards active compounds, which were near 3% of everything screened.

SMILES | HIF-2a block | ABHD5-PLIN5 inh | KKLEB tox | TRPM1 prom inh | Peg3 promoter | CF NFkB inh | ABHD5 PLIN5 conf | HNF4 counter
CC(=O)C1=C(C)NC(SCC(=O)c2ccc(Cl)c(Cl)c2)=C(C#N)C1c1ccco1 (stereo not given) | -7.0 | -0.8 | 0.4 | -4.2 | 12.9 | -11.9 | / | /
Cn1cnc([N+](=O)[O-])c1S(=O)(=O)c1ccc(Cl)cc1 | 25.0 | 48.9* | 6.7 | 24.3 | 104.2* | -13.0 | 74.8* | 98.2*
N/C(Cc1nc(-c2ccc(Cl)cc2)cs1)=N/O | -226.5 | -1.2 | 9.2 | -25.5 | -110.2 | 7.7 | / | /
CCOc1cccc(NCc2cc3c(C(C)(C)C)nn(-c4ccccc4)c3[nH]c2=O)c1 | 3.2 | -4.5 | 26.6 | 5.6 | 5.0 | 0.6 | / | /
Cc1ccc(S(=O)(=O)c2ncccc2N)cc1 | 20.6 | 6.3 | 8.3 | 1.2 | 2.6 | -3.0 | / | /
O=S(=O)(c1ccccc1)N1CCN(Cc2c(O)ccc3ccccc23)CC1 | 16.8 | 28.1* | 3.8 | 5.7 | -0.6 | 17.6 | 38.7* | 81.4*
O=C(CCc1nnc(Cc2ccc(-c3ccccc3)cc2)o1)NCCc1ccccn1 | -21.0 | 0.9 | 5.4 | -7.8 | -2.5 | 6.7 | / | /
COC1=CC(=O)C=C(OC)C1=O | 6.3 | 78.7* | -9.2 | 53.9 | 102.3* | 24.1 | 87.9* | 105.0*
CCCCn1nnnc1C1(C)CCC(=O)N1CCCn1ccnc1 (stereo not given) | 11.0 | 58.6* | / | / | / | / | 46.5* | 46.0*
COc1ccc(/C=C/C(=O)c2ccc(NC3=NCCCS3)cc2)cc1OC | 27.0 | 36.1* | -19.3 | 39.4 | 16.0 | 29.4 | 46.7* | 39.9*
CCCC(=O)Nc1nnc(S(=O)(=O)N(C)Cc2ccco2)s1 | 7.1 | 41.4* | 6.6 | 1.9 | -3.8 | -1.1 | 30.4* | 55.7*
CC(C)(C)NC(=O)C(c1ccccc1F)n1c(=O)c(-c2ccco2)nc2ccccc21 (stereo not given) | -1.1 | 54.1* | / | / | / | / | 91.0* | 36.5*
CC(C)C[C@H](N)c1nnc(S(=O)(=O)Cc2cccc(F)c2)o1 | 18.9 | 38.0* | 0.8 | 8.7 | 66.8* | 28.0 | 42.3* | 75.9*
COc1ccc(CCNC(=O)COC(=O)CSc2ccc(C(N)=O)cc2[N+](=O)[O-])cc1OC | -2.6 | 1.2 | -3.9 | 4.5 | 2.9 | -1.9 | / | /
COc1ccc(Cl)cc1S(=O)(=O)N(C)CC(=O)NCc1ccccn1 | 8.2 | 7.8 | -2.1 | -0.2 | 11.3 | 4.9 | / | /
COc1ccc(OC)c(-c2csc(NC(=O)Cc3ccc(F)cc3)n2)c1 | -56.6 | -6.1 | 18.3 | -0.5 | -44.2 | -24.2 | / | /
COc1cc2c(cc1OC)C(C)N(CCc1ccc(Cl)cc1)CC2 (stereo not given) | -12.8 | 24.0* | 3.6 | / | -0.9 | -1.0 | 23.9* | 0.0
CN(C)CCCNC(=O)c1ccc(-c2cc(O)c3ncccc3c2)cc1 | -48.2 | -2.2 | 16.0 | -1.2 | -6.2 | -13.3 | / | /
CN(C)CCCN(C(=O)/C=C/c1cccs1)c1nc2ccc(F)cc2s1 | 6.3 | 38.7* | -29.6 | 3.6 | -10.4 | 45.1 | 20.4 | 24.3*
Cc1ccc(S(=O)(=O)N2CCCCC2)cc1NC(=O)COC(=O)C1=COCCO1 | 6.3 | -2.3 | -11.9 | 12.5 | 16.9 | 4.6 | / | /
CCCC[n+]1ccn(C2=C([O-])c3ccccc3C(=O)/C2=N\S(=O)(=O)c2ccc(Cl)cc2)c1 | -8.6 | -2.8 | -3.3 | 57.7 | 9.4 | -6.3 | / | /
Cc1nn(CC(=O)NCCN2CCCCC2C)c(=O)c2cc(-c3ccccc3)nn12 (stereo not given) | 5.1 | 0.2 | -4.6 | -36.0 | -9.5 | -8.4 | / | /
COc1ccc(/C=C/C(=O)Nc2cccc(N3CCOCC3)c2)cc1OC | -24.4 | 0.5 | 10.2 | -9.7 | 5.5 | 0.0 | / | /
O=P(CCCCCCCCCP(=O)(c1ccccc1)c1ccccc1)(c1ccccc1)c1ccccc1 | 13.9 | 23.1* | -11.2 | 40.6 | 67.3* | 9.0 | -1.4 | -0.8
COc1ccc(-n2cc([N+](=O)[O-])c(=O)c3ccc(Cl)cc32)cc1 | 21.5 | 6.7 | -6.2 | -0.8 | 13.2 | 1.9 | / | /
SMILES | HIF-2a block | ABHD5-PLIN5 inh | KKLEB tox | TRPM1 prom inh | Peg3 promoter | CF NFkB inh | ABHD5 PLIN5 conf | HNF4 counter
CCCCCc1cc(=O)oc2c(C(CCN3CCN(c4ccccc4)CC3)c3ccc4c(c3)OCO4)c(OC)cc(OC)c12 (stereo not given) | 9.1 | -1.5 | -15.7 | 10.4 | -2.3 | 28.4 | / | /
COc1cccc(Sc2ccccc2/C=N/NC(N)=O)c1 | 13.6 | -2.8 | -16.1 | 13.2 | 21.6 | 19.4 | / | /
Cc1cccc(C)c1OCc1cn(CC(=O)c2ccc(O)cc2)nn1 | -4.8 | 45.0* | -7.7 | -1.1 | -7.0 | 15.8 | 65.9* | 36.8*
Cc1cc(C)nc(SCC(=O)OCC(=O)Nc2ccccc2)n1 | 4.6 | -1.6 | -3.1 | 11.5 | 7.5 | 0.6 | / | /
CCC1CSC(Nc2ccc(C(=O)/C=C/c3ccc(Br)cc3)cc2)=N1 (stereo not given) | -33.7 | 23.8* | -26.8 | -1.1 | 19.8 | 39.2 | 51.9* | 38.8*
C=C1C(=O)[C@]23C[C@H]1CCC2[C@@]1(C)C(C[C@@H]3O)[C@](C)(C(=O)OC)CC[C@@H]1O (stereo not given in full) | 98.8* | 38.8* | -73.4* | / | 100.4* | 90.3* | 66.8* | 107.9*
O=C(/C=C/c1ccco1)N1CCN(S(=O)(=O)/C=C/c2ccccc2)CC1 | -17.6 | 28.8* | 7.5 | 11.8 | -10.2 | 1.0 | 24.1* | 46.1*
O=C(Cn1cc(COc2cc(F)cc(F)c2)nn1)c1ccc(O)cc1 | -12.2 | 3.1 | 6.4 | -8.1 | -9.8 | 17.7 | / | /
CCCNC(=O)C[C@@H]1CC[C@H]2NC[C@H](O)COC[C@@H]2O1 | 2.8 | -6.1 | / | / | / | / | / | /
CC(=O)Nc1ccc(S(=O)(=O)N2c3ccc(F)cc3CCC2C)cc1 (stereo not given) | 26.0 | 27.0* | -4.6 | 4.8 | 30.7 | 3.8 | 45.9* | 5.5
COc1ccc(NC(=O)C2(C)Cc3c(-c4ccc(C(N)=O)cc4)ccnc3O2)cn1 (stereo not given) | 26.3 | -1.2 | 0.1 | / | 16.8 | -31.1 | / | /
C=CC(=O)N1C/C(=C/c2ccc(F)cc2)C(=O)/C(=C\c2ccc(F)cc2)C1 | 82.0* | 99.7* | -68.8* | 96.0* | 106.9* | 90.9* | 101.9* | 105.5*
CN1CCC(=C2c3ccccc3CC(=O)c3sccc32)CC1 | 0.7 | 26.9*! | -2.8 | -3.3 | -20.9 | -1.2 | 30.0* | 3.8
Nc1sccc1C(=O)NCc1ccccc1 | -10.3 | 35.9* | / | / | / | / | 13.9 | 49.0*

From PubChem BioAssay
